Assay results as given in PubChem BioAssay (Tox21).
Records with an inconclusive call do not appear. The source made the active and inactive calls. Unless noted, calls come from the whole dose curve; as a rule, active = well fitted curve in the direction sought with a large enough effect in the repeat runs; inconclusive = weak or mixed curves; inactive = no such curve, though single readings can be large; an effect the other way counts as inactive or inconclusive.

Assays:
[1] = qHTS assay to identify small molecule agonists of H2AX (AID 1224845; active = well fitted activation curve with a large enough effect in the signal ratio in the repeat runs, not every such curve was filed as active; the % refers to the signal ratio; note: potency is the fitted concentration of half-maximal effect)
Outline: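 Wild-type CHO-K1 cells plated overnight, then exposed 3 hr at 37C to compounds at 15 concentrations (0.76% DMSO). Lysed, then HTRF anti-pH2AX(S139)-cryptate/anti-H2AX-d2 detection after 24 hr at room temperature; emissions 665 and 620 nm.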

[2] = qHTS assay to identify small molecule agonists of the hypoxia (HIF-1) signaling pathway (AID 1224846; active = well fitted activation curve with a large enough effect in the signal ratio in the repeat runs, not every such curve was filed as active; the % refers to the signal ratio; note: % is set by controls: 0 for no effect and ±100 for the full control effect)
Outline: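 Steps: seed ME-180 HRE-bla cells (2,000/well, 0.5% dialyzed FBS); incubate 5 hrs at 37C; pin-transfer compounds or DMSO; incubate 17 hrs; add LiveBLAzer B/G substrate CCF4-AM; measure reporter activation by FRET.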

[3] = qHTS assay to identify small molecule agonists of H2AX - cell viability counter screen (AID 1224847; calls by dose curve; note: top concentration of the series differs between compounds; % is set by controls: 0 for no effect and ±100 for the full control effect; nearly all actives have a fitted effect of over 30% in size)
Outline: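 CHO-K1 cells plated overnight at 37C, then exposed 3 h at 37C to compounds at 15 concentrations (0.76% DMSO final). Viability by CellTiter-Glo luminescence after 30 min at room temperature.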

[4] = qHTS RealTime-Glo MT Cell Viability Assay in HepG2 cells - 24 hour (AID 1224867); note: % is set by controls: 0 for no effect and ±100 for the full control effect; nearly all actives have a fitted effect of over 50% in size
Outline: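 Viability was tracked continuously by NanoLuc luminescence from prosubstrate reduced by living HepG2 cells, at successive time points over 40 h of compound exposure. Cells with reagent were preincubated 5 h at 37 °C before compound addition.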

[5] = qHTS RealTime-Glo MT Cell Viability Assay in HEK293 cells - 32 hour (AID 1224868); note: nearly all actives have a fitted effect of over 50% in size; note: potency is the fitted concentration of half-maximal effect
Outline: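 Viability tracked continuously by luminescence as live cells reduce a prosubstrate for NanoLuc; HEK293 cells preincubated 5 h, compound-treated at 37 C, and read at 0, 8, 16, 24, 32 and 40 h.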

[6] = A CellTox Green Cytotoxicity Assay to monitor cytotoxicity in HEK293 cells - 0 hour (AID 1224869); note: % is set by controls: 0 for no effect and ±100 for the full control effect; nearly all actives have a fitted effect of over 50% in size
Outline: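 Cytotoxicity was tracked continuously in HEK293 cells by a DNA-binding dye excluded from viable cells. Compounds were transferred in DMSO 5 h after seeding; fluorescence was recorded at intervals up to 40 h.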

[7] = qHTS RealTime-Glo MT Cell Viability Assay in HepG2 cells - 40 hour (AID 1224870); note: % is set by controls: 0 for no effect and ±100 for the full control effect; nearly all actives have a fitted effect of over 50% in size
Outline: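 HepG2 cells mixed with RealTime-Glo MT reagents (NanoLuc plus cell-permeant prosubstrate) were seeded at 600 cells/well, incubated 5 h at 37 C/5% CO2, then pinned with compounds in DMSO; nonlytic luminescence tracked viability during 40 h treatment.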

[8] = qHTS assay to identify small molecule antagonists of the estrogen related receptor (ERR) signaling pathway from Tox21 library (AID 1224848)
Outline: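 Cells: ERR line, 2,000/well; 6 h preincubation 37 C/5% CO2. Cpd in DMSO via pin tool; 18 h, 37 C. ONE-Glo, 30 min RT, luminescence.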

[9] = qHTS assay to identify small molecule agonists of the estrogen related receptor (ERR) signaling pathway from Tox21 library (AID 1224849; calls by dose curve; note: % is set by controls: 0 for no effect and ±100 for the full control effect; nearly all actives have a fitted effect of over 15% in size); details: ERR reporter cell line, ONE-Glo luciferase, 18 h; at 92.4 µM (top of the series) unless noted
Outline: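 Agonist signal is luciferase luminescence from an ERR reporter cell line treated 18 h at 37 C with DMSO-dissolved compounds, read 30 min after ONE-Glo addition at room temperature.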

CCCCc1ccc(O)cc1
active: Potency [5] 19.5 µM
inactive: Potency [1] | outcome [2] | Potency [3] | Potency [4] | Potency [6] | Potency [7]

CC(C)(C)OC(=O)c1ncn2c1[C@@H]1CCCN1C(=O)c1c(Br)cccc1-2
inactive: outcome [2] | Potency [3] | activity change, positive = activation [9] -34.2% [at 42.5 µM] | Potency [4] | Potency [5] | Potency [6] | Potency [7]
active: Potency [8] 23.7 µM

CCOC(=O)/C=C(C)/C=C/C[C@@H](C)CCCC(C)C
active: Potency [1] 113 µM
inactive: outcome [2] | Potency [5] | Potency [7]

CCOP(=S)(Oc1cnc(C(C)(C)C)nc1)OC(C)C (stereo not given)
inactive: activity change, positive = activation [9] -20.7% | Potency [4] | Potency [5] | Potency [6] | Potency [7]

CC1=C(C(=O)Nc2ccccc2)S(=O)(=O)CCO1
active: Potency [5] 48.9 µM
inactive: Potency [1] | Potency [3] | Potency [4]

CC(C)(C)C(=O)C(Oc1ccc(Cl)cc1)n1cncn1 (stereo not given)
inactive: Potency [1] | Potency [3] | Potency [4] | Potency [7]

O=C1OC(=O)C2C1C1(Cl)C(Cl)=C(Cl)C2(Cl)C1(Cl)Cl (stereo not given)
inactive: Potency [1] | outcome [2] | Potency [3] | Potency [5] | Potency [6] | Potency [7]

CSc1ccc(C(=O)C(C)(C)N2CCOCC2)cc1
inactive: Potency [1] | outcome [2] | Potency [3] | Potency [4] | Potency [5] | Potency [6] | Potency [7]
